{"source": "the supplement of paper PMC4466140", "assay_in_all_cases": "SPOT peptide array binding signal intensity (averaged, normalized) (arbitrary units (background-subtracted, floor 0; scale differs between SH3 domains)); higher = stronger binding of the SH3 domain to the peptide", "key": {"[1]": {"target": "AgAbp1", "in_short": "(§1)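 The binding signal is the normalized, background-subtracted spot intensity averaged over replicates; its arbitrary units differ between domains. It was obtained by incubating 10 μg/ml GST-fused SH3 domains from four yeast species overnight at 4°C in TBS-based blocking buffer on cellulose membranes with synthetic 15-mer peptides, cysteines replaced by serines, then detecting with anti-GST antibody, HRP anti-mouse secondary and luminol.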"}, "[2]": {"target": "AgBbc1", "in_short": "as §1"}, "[3]": {"target": "AgBem1-D1", "in_short": "as §1"}, "[4]": {"target": "AgBzz1-D1", "in_short": "as §1"}, "[5]": {"target": "AgBzz1-D2", "in_short": "as §1"}, "[6]": {"target": "AgCyk3", "in_short": "as §1"}, "[7]": {"target": "AgFus1", "in_short": "as §1"}, "[8]": {"target": "AgHof1", "in_short": "as §1"}, "[9]": {"target": "AgHse1", "in_short": "as §1"}, "[10]": {"target": "AgLsb1", "in_short": "as §1"}, "[11]": {"target": "AgLsb4", "in_short": "as §1"}, "[12]": {"target": "AgMyo5", "in_short": "as §1"}, "[13]": {"target": "AgNbp2", "in_short": "as §1"}, "[14]": {"target": "AgRvs167", "in_short": "as §1"}, "[15]": {"target": "AgSho1", "in_short": "as §1"}, "[16]": {"target": "AgSla1-D1-D2", "in_short": "as §1"}, "[17]": {"target": "AgSla1-D3", "in_short": "as §1"}, "[18]": {"target": "CaAbp1-D1", "in_short": "as §1"}, "[19]": {"target": "CaAbp1-D2", "in_short": "as §1"}, "[20]": {"target": "CaBbc1", "in_short": "as §1"}, "[21]": {"target": "CaBem1-D1", "in_short": "as §1"}, "[22]": {"target": "CaBzz1-D1", "in_short": "as §1"}, "[23]": {"target": "CaBzz1-D2", "in_short": "as §1"}, "[24]": {"target": "CaCyk3", "in_short": "as §1"}, "[25]": {"target": "CaFus1", "in_short": "as §1"}, "[26]": {"target": "CaHof1", "in_short": "as §1"}, "[27]": {"target": "CaHse1", "in_short": "as §1"}, "[28]": {"target": "CaLsb1", "in_short": "as §1"}, "[29]": {"target": "CaLsb4", "in_short": "as §1"}, "[30]": {"target": "CaMyo5", "in_short": "as §1"}, "[31]": {"target": "CaNbp2", "in_short": "as §1"}, "[32]": {"target": "CaRvs167", "in_short": "as §1"}, "[33]": {"target": "CaRvs167-3", "in_short": "as §1"}, "[34]": {"target": "CaSho1", "in_short": "as §1"}, "[35]": {"target": "CaSla1-D1-D2", "in_short": "as §1"}, "[36]": {"target": "CaSla1-D3", "in_short": "as §1"}, "[37]": {"target": "ScAbp1", "in_short": "as §1"}, "[38]": {"target": "ScBbc1", "in_short": "as §1"}, "[39]": {"target": "ScBem1-D1", "in_short": "as §1"}, "[40]": {"target": "ScBzz1-D1", "in_short": "as §1"}, "[41]": {"target": "ScBzz1-D2", "in_short": "as §1"}, "[42]": {"target": "ScCyk3", "in_short": "as §1"}, "[43]": {"target": "ScFus1", "in_short": "as §1"}, "[44]": {"target": "ScHof1", "in_short": "as §1"}, "[45]": {"target": "ScHse1", "in_short": "as §1"}, "[46]": {"target": "ScLsb1", "in_short": "as §1"}, "[47]": {"target": "ScLsb2", "in_short": "as §1"}, "[48]": {"target": "ScLsb3", "in_short": "as §1"}, "[49]": {"target": "ScLsb4", "in_short": "as §1"}, "[50]": {"target": "ScMyo3", "in_short": "as §1"}, "[51]": {"target": "ScMyo5", "in_short": "as §1"}, "[52]": {"target": "ScNbp2", "in_short": "as §1"}, "[53]": {"target": "ScPex13", "in_short": "as §1"}, "[54]": {"target": "ScRvs167", "in_short": "as §1"}, "[55]": {"target": "ScSho1", "in_short": "as §1"}, "[56]": {"target": "ScSla1-D1-D2", "in_short": "as §1"}, "[57]": {"target": "ScSla1-D3", "in_short": "as §1"}, "[58]": {"target": "SpAbp1-D1", "in_short": "as §1"}, "[59]": {"target": "SpBbc1", "in_short": "as §1"}, "[60]": {"target": "SpBzz1-D1", "in_short": "as §1"}, "[61]": {"target": "SpBzz1-D2", "in_short": "as §1"}, "[62]": {"target": "SpCyk3", "in_short": "as §1"}, "[63]": {"target": "SpHof1", "in_short": "as §1"}, "[64]": {"target": "SpHof1-2", "in_short": "as §1"}, "[65]": {"target": "SpHof1-3", "in_short": "as §1"}, "[66]": {"target": "SpHse1", "in_short": "as §1"}, "[67]": {"target": "SpLsb1", "in_short": "as §1"}, "[68]": {"target": "SpLsb4", "in_short": "as §1"}, "[69]": {"target": "SpMyo1", "in_short": "as §1"}, "[70]": {"target": "SpNbp2", "in_short": "as §1"}, "[71]": {"target": "SpPex13", "in_short": "as §1"}, "[72]": {"target": "SpRvs167", "in_short": "as §1"}, "[73]": {"target": "SpSla1-D1-D2", "in_short": "as §1"}, "[74]": {"target": "SpSla1-D3", "in_short": "as §1"}}}
{"binder": "VTHRLRISIPGITGR", "values": [{"measurement": "SPOT peptide array binding signal intensity", "setting": "[1]", "result": 9}, {"measurement": "SPOT peptide array binding signal intensity", "setting": "[2]", "result": 193}, {"measurement": "SPOT peptide array binding signal intensity", "setting": "[3]", "result": 126}, {"measurement": "SPOT peptide array binding signal intensity", "setting": "[4]", "result": 58}, {"measurement": "SPOT peptide array binding signal intensity", "setting": "[5]", "result": 136}, {"measurement": "SPOT peptide array binding signal intensity", "setting": "[6]", "result": 25}, {"measurement": "SPOT peptide array binding signal intensity", "setting": "[7]", "result": 1200}, {"measurement": "SPOT peptide array binding signal intensity", "setting": "[8]", "result": 20.8}, {"measurement": "SPOT peptide array binding signal intensity", "setting": "[9]", "result": 650}, {"measurement": "SPOT peptide array binding signal intensity", "setting": "[10]", "result": 4.5}, {"measurement": "SPOT peptide array binding signal intensity", "setting": "[11]", "result": 430}, {"measurement": "SPOT peptide array binding signal intensity", "setting": "[12]", "result": 1.75}, {"measurement": "SPOT peptide array binding signal intensity", "setting": "[13]", "result": 123}, {"measurement": "SPOT peptide array binding signal intensity", "setting": "[14]", "result": 20}, {"measurement": "SPOT peptide array binding signal intensity", "setting": "[15]", "result": 146}, {"measurement": "SPOT peptide array binding signal intensity", "setting": "[16]", "result": 88}, {"measurement": "SPOT peptide array binding signal intensity", "setting": "[17]", "result": 3}, {"measurement": "SPOT peptide array binding signal intensity", "setting": "[18]", "result": 286}, {"measurement": "SPOT peptide array binding signal intensity", "setting": "[19]", "result": 146}, {"measurement": "SPOT peptide array binding signal intensity", "setting": "[20]", "result": 234}, {"measurement": "SPOT peptide array binding signal intensity", "setting": "[21]", "result": 36}, {"measurement": "SPOT peptide array binding signal intensity", "setting": "[22]", "result": 252}, {"measurement": "SPOT peptide array binding signal intensity", "setting": "[23]", "result": 114}, {"measurement": "SPOT peptide array binding signal intensity", "setting": "[24]", "result": 39.5}, {"measurement": "SPOT peptide array binding signal intensity", "setting": "[25]", "result": 1410}, {"measurement": "SPOT peptide array binding signal intensity", "setting": "[26]", "result": 1.75}, {"measurement": "SPOT peptide array binding signal intensity", "setting": "[27]", "result": 56.8}, {"measurement": "SPOT peptide array binding signal intensity", "setting": "[28]", "result": 1.25}, {"measurement": "SPOT peptide array binding signal intensity", "setting": "[29]", "result": 47.5}, {"measurement": "SPOT peptide array binding signal intensity", "setting": "[30]", "result": 34}, {"measurement": "SPOT peptide array binding signal intensity", "setting": "[31]", "result": 882}, {"measurement": "SPOT peptide array binding signal intensity", "setting": "[32]", "result": 640}, {"measurement": "SPOT peptide array binding signal intensity", "setting": "[33]", "result": 2060}, {"measurement": "SPOT peptide array binding signal intensity", "setting": "[34]", "result": 1000}, {"measurement": "SPOT peptide array binding signal intensity", "setting": "[35]", "result": 16}, {"measurement": "SPOT peptide array binding signal intensity", "setting": "[36]", "result": 252}, {"measurement": "SPOT peptide array binding signal intensity", "setting": "[37]", "result": 9}, {"measurement": "SPOT peptide array binding signal intensity", "setting": "[38]", "result": 16.2}, {"measurement": "SPOT peptide array binding signal intensity", "setting": "[39]", "result": 33.5}, {"measurement": "SPOT peptide array binding signal intensity", "setting": "[40]", "result": 44.5}, {"measurement": "SPOT peptide array binding signal intensity", "setting": "[41]", "result": 374}, {"measurement": "SPOT peptide array binding signal intensity", "setting": "[42]", "result": 82}, {"measurement": "SPOT peptide array binding signal intensity", "setting": "[43]", "result": 1730}, {"measurement": "SPOT peptide array binding signal intensity", "setting": "[44]", "result": 1}, {"measurement": "SPOT peptide array binding signal intensity", "setting": "[45]", "result": 1450}, {"measurement": "SPOT peptide array binding signal intensity", "setting": "[46]", "result": 65}, {"measurement": "SPOT peptide array binding signal intensity", "setting": "[47]", "result": 25}, {"measurement": "SPOT peptide array binding signal intensity", "setting": "[48]", "result": 327}, {"measurement": "SPOT peptide array binding signal intensity", "setting": "[49]", "result": 42}, {"measurement": "SPOT peptide array binding signal intensity", "setting": "[50]", "result": "≤ 0"}, {"measurement": "SPOT peptide array binding signal intensity", "setting": "[51]", "result": 1.75}, {"measurement": "SPOT peptide array binding signal intensity", "setting": "[52]", "result": 295}, {"measurement": "SPOT peptide array binding signal intensity", "setting": "[53]", "result": 7.5}, {"measurement": "SPOT peptide array binding signal intensity", "setting": "[54]", "result": 45.2}, {"measurement": "SPOT peptide array binding signal intensity", "setting": "[55]", "result": 946}, {"measurement": "SPOT peptide array binding signal intensity", "setting": "[56]", "result": 159}, {"measurement": "SPOT peptide array binding signal intensity", "setting": "[57]", "result": 46}, {"measurement": "SPOT peptide array binding signal intensity", "setting": "[58]", "result": 95.5}, {"measurement": "SPOT peptide array binding signal intensity", "setting": "[59]", "result": 32.8}, {"measurement": "SPOT peptide array binding signal intensity", "setting": "[60]", "result": 396}, {"measurement": "SPOT peptide array binding signal intensity", "setting": "[61]", "result": "≤ 0"}, {"measurement": "SPOT peptide array binding signal intensity", "setting": "[62]", "result": 9}, {"measurement": "SPOT peptide array binding signal intensity", "setting": "[63]", "result": 353}, {"measurement": "SPOT peptide array binding signal intensity", "setting": "[64]", "result": 71}, {"measurement": "SPOT peptide array binding signal intensity", "setting": "[65]", "result": 594}, {"measurement": "SPOT peptide array binding signal intensity", "setting": "[66]", "result": 526}, {"measurement": "SPOT peptide array binding signal intensity", "setting": "[67]", "result": 8.25}, {"measurement": "SPOT peptide array binding signal intensity", "setting": "[68]", "result": 42}, {"measurement": "SPOT peptide array binding signal intensity", "setting": "[69]", "result": 1}, {"measurement": "SPOT peptide array binding signal intensity", "setting": "[70]", "result": 1510}, {"measurement": "SPOT peptide array binding signal intensity", "setting": "[71]", "result": 17}, {"measurement": "SPOT peptide array binding signal intensity", "setting": "[72]", "result": 68.8}, {"measurement": "SPOT peptide array binding signal intensity", "setting": "[73]", "result": "≤ 0"}, {"measurement": "SPOT peptide array binding signal intensity", "setting": "[74]", "result": 10}]}
